According to the supplement of paper PMC6089552:
Several values for one entry are separate records, joined by “and”; a condition that tells them apart may be missing. Equal values may be shown once. Out of some 3,200 compounds screened, about 300 (9.4%) showed activity. Only a selection was taken, and actives are over-represented in it overall.

Tested on: A673/TR/shEF
Test: cell viability (LOESS-normalised, relative to median of negative controls) (log2 ratio); higher = more viable cells (less compound effect), active = hit call of the paper (over 3 MAD below the median)
Details: treatment time: 72 h
Summary of the method: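 For three days, A673/TR/shEF Ewing sarcoma cells in 384-well plates (1,500 per well) were treated with library compounds at two or more concentrations or with DMSO controls, after doxycycline had been added or withheld 24 h beforehand to induce EWS-FLI1 shRNA knockdown. Viability was read by CellTiter-Glo luminescence on an Envision reader. The data were LOESS-corrected per plate, divided by the median of negative controls and log2-transformed.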

[1] = 0.25 µM, library screen: screen1, EWS-FLI1 expression: high (no doxycycline)
[2] = 0.25 µM, library screen: screen1, EWS-FLI1 expression: low (doxycycline-induced shRNA knockdown)
[3] = 2.5 µM, library screen: screen1, EWS-FLI1 expression: high (no doxycycline)
[4] = 2.5 µM, library screen: screen1, EWS-FLI1 expression: low (doxycycline-induced shRNA knockdown)
[5] = 0.25 µM, library screen: screen2, EWS-FLI1 expression: high (no doxycycline)
[6] = 0.25 µM, library screen: screen2, EWS-FLI1 expression: low (doxycycline-induced shRNA knockdown)
[7] = 2.5 µM, library screen: screen2, EWS-FLI1 expression: high (no doxycycline)
[8] = 2.5 µM, library screen: screen2, EWS-FLI1 expression: low (doxycycline-induced shRNA knockdown)

Measured: cell viability (log2)

COc1cccc(N2C(=O)C(=Cc3cccc(O)c3)SC2=S)c1
inactive: [1] 0.113 | [2] 0.0758 | [3] 0.133 | [4] 0.182

CC1(O)/C=C\C=C(\CO)C2CC(C)(C)C2(O)CC1 (stereo unspecified)
inactive: [1] 0.0666 | [2] 0.000836 | [3] 0.128 | [4] 0.00974

COc1c(CC(=O)c2cc3c(cc2O)OC(C)(C)C(O)C3)ccc2c1C=CC(C)(C)O2 (stereo unspecified)
inactive: [1] 0.0608 | [2] -0.00504 | [3] 0.0765 | [4] 0.0703

COc1ccc(OC)c(C2NC(=O)NC(C)=C2C(=O)Nc2ccccc2Cl)c1 (stereo unspecified)
inactive: [1] 0.0793 | [2] 0.107 | [3] 0.0921 | [4] 0.116

CCC(C)C(=O)c1c(O)c(C)c2oc3c(C)c(O)c(C(=O)C(C)CC)c(O)c3c2c1O (stereo unspecified)
active: [3] -0.592
inactive: [1] 0.0233 | [2] 0.116 | [4] -0.0271

CC(=O)O[C@H]1CC[C@@]2(C)C(C[C@@H](OC(C)=O)[C@@]3(C)C4=CC(=O)OC(c5ccoc5)[C@]4(C)CCC23)C1(C)C (stereo partly specified)
inactive: [1] 0.121 | [2] 0.145 | [3] 0.126 | [4] 0.124

C=C(C)C1Cc2c(ccc(C(=O)O)c2O)O1 (stereo unspecified)
inactive: [1] 0.0493 | [2] -0.00474 | [3] 0.106 | [4] 0.105

COc1cc(C2NC(=S)NC(C)=C2C(=O)Nc2cccc(Cl)c2)cc(OC)c1OC (stereo unspecified)
inactive: [1] 0.123 | [2] 0.0893 | [3] 0.204 | [4] 0.0553

COc1c2c(cc3ccoc13)C(=O)[C@H]1c3cc4c(cc3OC[C@H]1O2)OCO4
inactive: [1] 0.0834 | [2] 0.0158 | [3] 0.0793 | [4] -0.0539

COc1ccc2c(c1)O[C@@H]1COc3cc(OC)c(OC)cc3[C@@H]1C2=O
inactive: [1] -0.0338 | [2] 0.0823 | [3] -0.0122 | [4] -0.0233

NNCCc1ccccc1
active: [7] -0.435 | [8] -0.392
inactive: [1] 0.0542 | [2] 0.11 | [5] 0.136 | [6] -0.0727 | [3] 0.2 | [4] 0.188

CCCCC(CC)CN=C(N)NC(N)=NCCCCCCN=C(N)NC(N)=NCC(CC)CCCC (stereo unspecified)
inactive: [1] 0.103 and 0.0973 | [2] 0.044 and 0.0691 | [3] 0.127 and 0.022 | [4] 0.0795 and 0.0454

CC=C(C)C(=O)OC1[C@@H]2C=C3C4CC(=O)O[C@@H](c5ccoc5)[C@]4(C)CCC3[C@@](C)(C2=O)[C@@H](C(O)C(=O)OC)C1(C)C (stereo partly specified)
inactive: [1] 0.075 | [2] -0.00745 | [3] 0.149 | [4] 0.0968

COc1ccc2c(c1)O[C@H]1c3ccc(O)cc3OC[C@@H]21
inactive: [1] 0.225 | [2] 0.129 | [3] 0.184 | [4] 0.206

CC1(C)COC(CC(=O)O)CN1 (stereo unspecified)
inactive: [1] 0.11 | [2] 0.00312 | [3] 0.108 | [4] 0.0408

COC(=O)Nc1ccc(S(=O)(=O)N2C(C)CCCC2C)cc1 (stereo unspecified)
inactive: [1] 0.0592 | [2] 0.103 | [3] 0.0767 | [4] 0.0829

C[C@@H]1CC[C@@]23CCC4(C)[C@@](C=CC5[C@@]6(C)CCC(=O)C(C)(C)C6CC[C@]54C)(OC2=O)C3[C@H]1C (stereo partly specified)
inactive: [1] 0.12 | [2] 0.0225 | [3] 0.0629 | [4] 0.0141

CC(C)=CCC/C(C)=C/CC/C(C)=C/CO
inactive: [1] 0.153 | [2] 0.0866 | [3] 0.208 | [4] 0.106

COc1cc2c(cc1-c1coc3c4c(c(OC)cc3c1=O)OC(C)(C)C=C4)OCO2
inactive: [1] 0.082 | [2] 0.0865 | [3] 0.173 | [4] 0.0953

CCSc1nnc(-c2ccc([N+](=O)[O-])cc2)n1-c1ccccc1
inactive: [1] 0.0862 | [2] 0.0888 | [3] 0.0629 | [4] 0.153

O=c1c(-c2ccc(O)cc2)coc2cc(O)ccc12
inactive: 0.025 µM, library screen: screen1, EWS-FLI1 expression: high (no doxycycline) -0.0377 | 0.025 µM, library screen: screen1, EWS-FLI1 expression: low (doxycycline-induced shRNA knockdown) -0.0297 | 0.103 µM, library screen: screen3, EWS-FLI1 expression: high (no doxycycline) 0.0817 | 0.103 µM, library screen: screen3, EWS-FLI1 expression: low (doxycycline-induced shRNA knockdown) 0.0853 | [1] 0.184 | [2] 0.0911 | [5] 0.184 | [6] 0.099 | 0.308 µM, library screen: screen3, EWS-FLI1 expression: high (no doxycycline) 0.12 | 0.308 µM, library screen: screen3, EWS-FLI1 expression: low (doxycycline-induced shRNA knockdown) 0.0897 | 0.926 µM, library screen: screen3, EWS-FLI1 expression: high (no doxycycline) 0.0631 | 0.926 µM, library screen: screen3, EWS-FLI1 expression: low (doxycycline-induced shRNA knockdown) 0.0867 | [3] 0.11 | [4] 0.0867 | [7] 0.118 | [8] 0.117 | 2.8 µM, library screen: screen3, EWS-FLI1 expression: high (no doxycycline) 0.137 | 2.8 µM, library screen: screen3, EWS-FLI1 expression: low (doxycycline-induced shRNA knockdown) 0.123 | 8.3 µM, library screen: screen3, EWS-FLI1 expression: high (no doxycycline) 0.161 | 8.3 µM, library screen: screen3, EWS-FLI1 expression: low (doxycycline-induced shRNA knockdown) 0.0904 | 25 µM, library screen: screen1, EWS-FLI1 expression: high (no doxycycline) 0.0121 | 25 µM, library screen: screen1, EWS-FLI1 expression: low (doxycycline-induced shRNA knockdown) 0.0753 | 25 µM, library screen: screen3, EWS-FLI1 expression: high (no doxycycline) 0.114 | 25 µM, library screen: screen3, EWS-FLI1 expression: low (doxycycline-induced shRNA knockdown) 0.0782

COc1ccc(-c2coc3cc(O)ccc3c2=O)cc1
active: [1] -0.6
inactive: [2] 0.0672 | [3] 0.234 | [4] 0.103

COc1ccc(-c2coc3cc(OC)ccc3c2=O)cc1
inactive: [1] 0.121 | [2] 0.0353 | [3] 0.128 | [4] 0.0908
